Rows were chosen to be rich in hits. Some 2.4% of all compounds tested hit in one or more screens of this group.
Pf gametocyte – P. falciparum stage V gametocyte viability inhibition; P. falciparum stage V gametocytes, ATP luminescence, 24 h; inhibition, % at 10.9 µM; 0.065% of 150,000 active;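 active = inhibition above the mean plus 3 SD of compounds within the control limits, set per campaign, cut at about 38% in these data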
Arbovirus inh – antivirals against arbovirus infection | arbovirus infection cell-based antiviral screen | inhibition, % at 10 µM | 0.37% of 200,000 active; in the data active = inhibition above about 30%
MEKK2 mut-MEK5 – signal of MEK5 binding to mutant human MEKK2 PB1 domain | bead flow cytometry, Alexa488-MEK5 binding to MEKK2 mutant | percent response, % at 10 µM | 0.35% of 290,000 active | AID 1530; in the data active = percent response above about 24%, passing the limit was not always enough
MEKK2wt PB1 HTS – raises or lowers MEK5 binding to wildtype human MEKK2 PB1 domain. bead flow cytometry, Alexa488-MEK5 binding to MEKK2 WT; actives lie on both sides. binding response (% of control), % at 10 µM. Q9Y2U5. 1.1% of 290,000 active; in the data active = binding response below about 67% or above about 130%
MEKK3 PB1 HTS – modulators (inhibitors or enhancers) of MEK5 binding to human MEKK3 PB1 domain; 1.4% of 290,000 active; AID 1529; Q99759; binding response (% of control), % at 10 µM; bead-based flow cytometry, Alexa488-MEK5 binding to MEKK3; actives lie on both sides; 0 = blocked by unlabeled MEK5, 100 = vehicle;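 active = binding response more than 3 SD above or below the average of its plate-row segment, actives on both sides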;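 note: Alexa488 bead fluorescence after subtracting the streptavidin-only scavenger bead signal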
Target sequence (Q99759 whole entry, looked up, the tested form may be a part): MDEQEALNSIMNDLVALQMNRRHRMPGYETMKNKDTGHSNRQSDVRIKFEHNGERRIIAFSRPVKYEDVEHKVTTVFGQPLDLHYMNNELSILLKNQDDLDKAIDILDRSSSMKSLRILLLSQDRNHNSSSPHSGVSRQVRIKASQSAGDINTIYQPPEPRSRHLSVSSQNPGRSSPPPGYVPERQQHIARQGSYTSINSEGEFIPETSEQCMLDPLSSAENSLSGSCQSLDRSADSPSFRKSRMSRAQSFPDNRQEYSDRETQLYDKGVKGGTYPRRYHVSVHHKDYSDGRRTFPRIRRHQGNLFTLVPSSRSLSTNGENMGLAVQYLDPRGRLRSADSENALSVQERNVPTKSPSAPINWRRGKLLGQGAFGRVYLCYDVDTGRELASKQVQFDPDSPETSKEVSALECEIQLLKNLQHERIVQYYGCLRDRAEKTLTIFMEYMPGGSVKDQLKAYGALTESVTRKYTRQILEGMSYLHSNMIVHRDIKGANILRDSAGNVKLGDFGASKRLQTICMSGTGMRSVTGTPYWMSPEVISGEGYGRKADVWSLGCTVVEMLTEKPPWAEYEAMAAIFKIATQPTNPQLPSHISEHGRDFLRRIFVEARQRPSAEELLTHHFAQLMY
MEKK2wt confirm – raises or lowers MEK5 binding to wildtype human MEKK2, retest; shares compounds with MEKK3 PB1 HTS; binding response (% of control), % at 10 µM; bead flow cytometry, Alexa488-MEK5 binding to MEKK2 WT; actives lie on both sides; 2.4% of 5,900 active; AID 1892; in the data active = binding response below about 16% or above about 210%; inactive = in between
MEKK2mut-MEK5 – signal of MEK5 binding to mutant human MEKK2, retest; bead flow cytometry, Alexa488-MEK5 binding to MEKK2 mutant; 2% of 5,900 active; percent response, % at 10 µM; shares compounds with MEKK3 PB1 HTS; AID 1893; in the data active = percent response mostly above about 71%, no sharp cut-off; inactive = mostly below about 38%;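 note: higher means compound restores mutant binding toward wildtype level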
MEKK3 confirm – confirmation of inhibitors of MEK5 binding to human MEKK3. shares compounds with MEKK3 PB1 HTS. bead flow cytometry, Alexa488-MEK5 binding to MEKK3; hits give low values. 1.8% of 5,900 active. binding response (% of control), % at 10 µM. AID 1894;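 active = binding response below 72% of control, or above a set upper limit, though filed actives all read lower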;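 note: lower values mean stronger disruption of MEK5 binding to MEKK3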
Hits are given with their value; – = inactive; · = not tested or not shown; [ ] = remark or other dose.

SMILES	Pf gametocyte	Arbovirus inh	MEKK2 mut-MEK5	MEKK2wt PB1 HTS	MEKK3 PB1 HTS	MEKK2wt confirm	MEKK2mut-MEK5	MEKK3 confirm
Cc1ccc(Nc2nc(NCc3ccco3)c3ccccc3n2)cc1	·	–	77	191	–	–	–	–
O=C1[C@@H]2[C@@H]3C[C@@H]([C@H]4ON=C(c5ccc(Cl)cc5)[C@@H]34)[C@@H]2C(=O)N1c1ccc2c(c1)OCO2	·	–	–	–	–	·	·	·
C=CCn1c(C)c(/C=C/c2cc[n+](C)cc2)c2ccccc21	–	·	62	–	–	–	–	–
OC(CNCCc1ccc(Cl)cc1)COc1cc(Cl)ccc1Cl (centres undefined)	·	·	26	–	–	–	–	–
COc1nc(C)nc2c1ccc1ccccc12	–	–	–	–	136	–	–	–
Cc1ccc(S(=O)(=O)N2CCCC2=O)c(C)c1N(C)S(C)(=O)=O	·	·	–	–	–	·	·	·
CC(=O)Nc1ccc(S(=O)(=O)NCCOc2ccc(Cl)cc2C)cc1	–	–	–	–	–	·	·	·
CC(=O)N1c2ccc(S(=O)(=O)N3CCCC3C(=O)NCc3ccccc3Cl)cc2CC1C (centres undefined)	·	·	–	–	–	·	·	·
COc1cccc2sc(N(CCN(C)C)C(=O)c3ccc4c(c3)CCCC4)nc12	·	·	–	–	–	·	·	·
CC1(C)C(=O)C2(CCCCC2)C(=O)OC1c1cccn1-c1ccc([N+](=O)[O-])cc1 (centres undefined)	–	–	–	–	133	–	–	–
COc1ccc(-c2csc(NC(=O)CN3C(=O)C4CC=CCC4C3=O)n2)cc1OC (centres undefined)	·	·	–	–	–	·	·	·
Cc1ccc(C(=O)c2no[n+]([O-])c2C(=O)c2ccc(C)cc2)cc1	–	–	–	–	–	·	·	·
CC1CC2(C)Oc3ccccc3CC2C(C)C1CNCCCN(C)C (centres undefined)	–	–	–	139	–	–	–	–
O=C(O)CN1C(=O)C2(OCCCO2)c2ccccc21	–	–	–	2.0[inhibitor]	2.0[inhibitor]	–	–	–
COc1ccc(CCNC(=O)CC2Nc3cc(C)c(C)cc3NC2=O)cc1OC (centres undefined)	·	–	–	1.0[inhibitor]	0.0[inhibitor]	–	–	–
COc1ccc(Cl)cc1NC(=O)CNc1ccccc1CN(C)C1CCCCC1	·	–	–	154	–	–	–	–
O=C(Nc1nnc(-c2ccc3c(c2)CCCC3)o1)c1ccc(Cl)cc1Cl	·	–	–	–	–	·	·	·
COc1cc(/C=N/N2CCCCC2)cc([N+](=O)[O-])c1O	·	·	–	–	–	·	·	·
Cc1cc(C)c(C#N)c(Cl)n1	–	–	–	–	149.0	–	–	–
CN(C)CCCN(C(=O)COc1ccccc1)c1nc2ccc(Cl)cc2s1	–	–	–	167	–	–	–	–
OCCC1CN(C2CCN(c3ccccc3F)CC2)CCN1Cc1ccccc1 (centres undefined)	–	–	–	–	–	·	·	·
COC(=O)c1ccc(C2C(Oc3ccc(OC)cc3)C(=O)N2CCc2ccc(OC)c(OC)c2)cc1 (centres undefined)	–	–	–	–	157	–	–	–
COc1ccc(NC(=O)c2cc(-c3cc(C)cc(C)c3O)n[nH]2)cc1Cl	–	–	–	167	–	–	–	–
COc1ccccc1CNc1nc(-c2cc(C)n(C)c2C)cs1	·	–	–	-7.0[inhibitor]	–	–	–	–
COC(=O)C(Cc1ccc(O)cc1)NC(=O)C(C)Oc1ccccc1 (centres undefined)	·	–	–	-5.0[inhibitor]	0.0[inhibitor]	–	–	–
SMILES	Pf gametocyte	Arbovirus inh	MEKK2 mut-MEK5	MEKK2wt PB1 HTS	MEKK3 PB1 HTS	MEKK2wt confirm	MEKK2mut-MEK5	MEKK3 confirm
CCN(CC)c1ccc2nc3c4ccccc4c(=O)cc-3oc2c1	·	·	–	53[inhibitor]	–	–	–	–
O=C(Nc1ccccc1-c1ccccc1)c1cccc(C(F)(F)F)c1	–	–	–	–	–	·	·	·
CCN1C(=O)[C@H]2[C@@H](c3ccc(-c4cccc(Cl)c4)c(OC)c3)N3CCC[C@@]3(C(=O)OC)[C@H]2C1=O	–	·	·	·	·	·	·	·
COc1ccc(Cn2c(=O)c3[nH]cnc3n(-c3ccc(C)cc3)c2=O)cc1	–	·	–	–	–	·	·	·
COc1cccc2sc(N(CCCN(C)C)C(=O)COc3ccc(Cl)cc3)nc12	–	–	–	168	–	–	–	–
Cc1[nH]c2ccccc2c1C(=O)C(=O)NC1CC1	·	·	–	–	–	·	·	·
COc1cccc(C(=O)NCCN2CCN(c3ccccc3)CC2)c1	·	·	–	–	–	·	·	·
O=C(/C=C/c1ccc([N+](=O)[O-])cc1)NCCSc1ccccc1	·	–	–	–	–	·	·	·
C/C(=N\Nc1ccc([N+](=O)[O-])cc1)c1ccc(C#N)cc1	–	·	–	–	–	·	·	·
CCc1ccccc1S(=O)(=O)Cc1ccc(C(=O)NCc2cccs2)o1	·	–	–	–	–	·	·	·
Cn1ccc(NC(=O)Nc2cccc([N+](=O)[O-])c2)n1	–	–	–	–	–	·	·	·
COc1ccc(Nc2cc(C)nc(NCc3ccccc3)n2)cc1	–	·	–	–	–	·	·	·
Cc1ccc(NC(=O)c2ccc(NCCc3ccccc3)c([N+](=O)[O-])c2)cc1F	·	–	–	5.0[inhibitor]	–	–	–	–
Cc1ccc(SCc2ccc(C(=O)NCc3ccncc3)cc2)cc1	–	–	–	–	82[inhibitor]	–	–	–
Cc1nc(C)c(C(=O)NNC(=O)Nc2ccc(Cl)cc2)s1	–	·	–	–	–	·	·	·
CCCCCc1cc(=O)oc2c(C(CCN3CCCC(C)C3)c3ccc(OC)cc3)c(OC)cc(OC)c12 (centres undefined)	–	·	58	153	–	–	107	–
O=C(O)C1CC=CCC1C(=O)Nc1ccc(Oc2ccc(Cl)cc2)cc1 (centres undefined)	–	–	–	–	–	·	·	·
COC(=O)c1cc(C#N)c(OC(C)C)nc1C	–	–	–	–	142	–	–	–
CCOP(=O)(c1ccc(N(C)C)cc1)C(O)c1ccc(OC)cc1 (centres undefined)	·	·	–	–	–	·	·	·
COc1ccccc1C(CNC(=O)c1cc(C)nc2ccccc12)N(C)C (centres undefined)	·	·	–	–	–	·	·	·
COc1ccc(CCNC(=O)CSc2nc(O)cc(=O)[nH]2)cc1OC	–	·	–	–	134.0	–	–	–
CCN(CC)CCCNc1ncnc2ccccc12	–	–	–	–	–	·	·	·
COC(=O)NC(C)N1C(=O)C2C3C=CC(C3)C2C1=O (centres undefined)	–	–	–	–	–	·	·	·
CCOC(=O)NCc1ccc2[nH]c(C)cc2c1	·	–	–	–	–	·	·	·
Cc1nc2ccccc2nc1Nc1cccc(Cl)c1	·	·	–	–	–	·	·	·

Screening results: PubChem, several laboratories
